This is part of a sample that, as a whole, favours compounds with a hit. Of some 79,000 tested, about 15% had one in any assay. Activity calls are given as the source filed them. Cut-off read from the data, not from the text of the source: active = growth inhibition above about 70%; inactive = the rest.
Legend:
[1] = NCI Yeast Anticancer Drug Screen. Data for the rad52 strain (AID 147);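 note: 0% = growth of vehicle-treated control cultures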; details: S. cerevisiae rad52 mutant growth inhibition, active compounds read high
Outline: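 DNA repair-defective yeast; compound exposure; growth scored against vehicle controls.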

[2] = NCI Yeast Anticancer Drug Screen. Data for the wt1 strain (AID 149);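 note: 0% = growth of vehicle-treated wt1 cultures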; details: S. cerevisiae wt1 strain (SPY 50644) growth inhibition, active compounds read high
Outline: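 wt1 strain grown with compound or vehicle; inhibition taken from the growth difference.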

[3] = NCI Yeast Anticancer Drug Screen. Data for the mgt1 strain (AID 153); details: S. cerevisiae mgt1 mutant growth inhibition, active compounds read high
Outline: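 Growth inhibition relative to vehicle controls was scored for the mgt1 yeast strain after compound exposure.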

[4] = NCI Yeast Anticancer Drug Screen. Data for the rad50 strain (AID 155);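 note: 0% = growth of vehicle-only cultures of the same strain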; details: S. cerevisiae rad50 strain growth inhibition, active compounds read high
Outline: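 DNA repair mutant yeast, compound exposure, growth read-out; inhibition is taken relative to vehicle.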

[5] = NCI Yeast Anticancer Drug Screen. Data for the mec2-1 strain (AID 157); details: S. cerevisiae mec2-1 strain, active compounds read high
Outline: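 Growth inhibition is read against vehicle-treated controls after compound exposure of the mec2-1 yeast strain, which is defective in DNA damage repair or cell cycle control.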

[6] = NCI Yeast Anticancer Drug Screen. Data for the rad14 strain (AID 159);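 note: 0% = growth of vehicle-treated control cultures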; details: S. cerevisiae rad14 strain growth inhibition, active compounds read high
Outline: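 DNA repair-defective yeast, compound-exposed; % growth inhibition derived by comparison with vehicle-treated controls.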

[7] = NCI Yeast Anticancer Drug Screen. Data for the sgs1 mgt1 strain (AID 161);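 note: 0% = growth of cultures given vehicle only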; details: S. cerevisiae sgs1 mgt1 strain, active compounds read high
Outline: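 Growth of a repair-deficient yeast mutant was monitored after compound treatment and expressed as inhibition relative to vehicle-treated cultures.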

[8] = NCI Yeast Anticancer Drug Screen. Data for the cln2 rad14 strain (AID 165);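 note: 0% = growth equal to vehicle treated cultures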; details: S. cerevisiae cln2 rad14 strain, active compounds read high
Outline: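 Growth inhibition, relative to vehicle-treated controls, is the read-out. The test organism is a yeast strain with defined genetic alterations, cln2 rad14.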

[9] = NCI Yeast Anticancer Drug Screen. Data for the bub3 strain (AID 167); details: S. cerevisiae bub3 mutant strain, active compounds read high
Outline: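 In this screen, a yeast mutant lacking normal mitotic checkpoint function is challenged with compound. Relative growth versus vehicle gives the inhibition value.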

[10] = NCI Yeast Anticancer Drug Screen. Data for the wt2 strain (AID 169);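 note: 0% = growth of vehicle-treated yeast cultures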; details: S. cerevisiae wt2 strain growth inhibition, active compounds read high
Outline: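 Compound exposure of yeast; growth compared with vehicle controls; inhibition reported.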

[11] = NCI Yeast Anticancer Drug Screen. Data for the mlh1 strain (AID 171);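 note: 0% = growth of vehicle-treated control cultures of the same strain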; details: S. cerevisiae mlh1 strain growth inhibition, active compounds read high
Outline: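 Compounds are applied to a genetically altered yeast strain, and its growth is compared with that of vehicle-treated cultures to give percent inhibition.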

[12] = NCI Yeast Anticancer Drug Screen. Data for the sgs1 strain (AID 173);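 note: 0% = growth of vehicle-only control cultures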; details: S. cerevisiae sgs1 mutant, active compounds read high
Outline: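 Compounds applied to genetically altered yeast; growth compared with vehicle-treated cultures to give % inhibition.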

[13] = NCI Yeast Anticancer Drug Screen. Data for the mlh1 rad18 strain (AID 175); details: S. cerevisiae mlh1 rad18 strain growth inhibition, active compounds read high
Outline: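 Cells of a genetically altered yeast strain, deficient in DNA damage repair, were treated with compound. Their growth was then compared with that of vehicle-treated cultures to give inhibition.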

[14] = NCI Yeast Anticancer Drug Screen. Data for the rad18 strain (AID 177); details: S. cerevisiae rad18 mutant growth inhibition, active compounds read high
Outline: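 Compounds are applied to a repair-deficient yeast strain, and growth is compared with that of vehicle-treated cultures to give percent inhibition.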

[15] = NCI Yeast Anticancer Drug Screen. Data for the CLN2oe strain (AID 163);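 note: 0% = growth of vehicle-only control cultures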; details: S. cerevisiae CLN2oe strain, active compounds read high
Outline: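 Compound-treated yeast; growth vs vehicle ctrl = % inhibition. Genetically altered strain (cell-cycle control).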

[16] = at 5.0 µM (retest, dose inferred, filed as 0.5)
[17] = at 50.0 µM (retest, dose inferred, filed as 5.0)

Measured: growth inhibition

CCCCN1C(=O)N(c2ccc(OCC)cc2)C2N(CCCC)C1C(C)(C)C2(C)C (stereo unspecified)
inactive: [1]; at 1.2 µM -6% | [1]; at 3.7 µM -13% | [1]; at 11.0 µM 3% | [1]; at 33.0 µM 30% | [2]; at 1.2 µM -3% | [2]; at 3.7 µM 3% | [2]; at 11.0 µM 9% | [2]; at 33.0 µM 19% | [2]; at 100.0 µM 52% | [3]; at 1.2 µM -4% | [3]; at 3.7 µM -7% | [3]; at 11.0 µM -6% | [3]; at 33.0 µM -7% | [3]; at 100.0 µM 5% | [4]; at 1.2 µM -17% | [4]; at 3.7 µM -18% | [4]; [16] 0% | [4]; at 11.0 µM 9% | [4]; at 33.0 µM 35% | [4]; [17] 50% | [4]; at 50.0 µM 49.6% | [5]; at 1.2 µM -5% | [5]; at 3.7 µM -4% | [5]; [16] 4% | [5]; at 11.0 µM -5% | [5]; at 33.0 µM -5% | [5]; [17] 62% | [5]; at 50.0 µM 19.9% | [5]; at 100.0 µM 22% | [6]; at 1.2 µM -1% | [6]; at 3.7 µM -6% | [6]; at 11.0 µM -6% | [6]; at 33.0 µM 15% | [7]; [16] 12% | [7]; at 50.0 µM 65.3% | [8]; [16] -3% | [8]; [17] 13% | [8]; at 50.0 µM 21.1% | [9]; at 1.2 µM -9% | [9]; at 3.7 µM -7% | [9]; [16] -2% | [9]; at 11.0 µM -12% | [9]; at 33.0 µM -11% | [9]; [17] 24% | [9]; at 50.0 µM 27.9% | [9]; at 100.0 µM 25% | [10]; at 1.2 µM -3% | [10]; at 3.7 µM 4% | [10]; at 11.0 µM 12% | [10]; at 33.0 µM 26% | [11]; at 1.2 µM -6% | [11]; at 3.7 µM -11% | [11]; at 11.0 µM -9% | [11]; at 33.0 µM -3% | [12]; at 1.2 µM -2% | [12]; at 3.7 µM -2% | [12]; at 11.0 µM 20% | [12]; at 33.0 µM 57% | [13]; [16] 13% | [13]; at 50.0 µM 54.1% | [14]; at 1.2 µM -7% | [14]; at 3.7 µM 0% | [14]; at 11.0 µM 27%
active: [1]; at 100.0 µM 86% | [4]; at 100.0 µM 84% | [6]; at 100.0 µM 72% | [7]; [17] 82% | [10]; at 100.0 µM 91% | [11]; at 100.0 µM 79% | [12]; at 100.0 µM 95% | [13]; [17] 84% | [14]; at 33.0 µM 74% | [14]; at 100.0 µM 93%

O=C(c1cc(Br)ccc1O)c1cc(Br)ccc1O
inactive: [1]; at 1.2 µM 13% | [2]; at 1.2 µM 9% | [3]; at 1.2 µM 38% | [4]; at 1.2 µM 13% | [4]; at 3.7 µM 67% | [4]; [16] 2% | [5]; at 1.2 µM 29% | [5]; [16] 20% | [6]; at 1.2 µM 8% | [6]; at 3.7 µM 40% | [7]; [16] 22% | [15]; at 1.2 µM 34% | [8]; [16] -3% | [9]; at 1.2 µM 17% | [9]; [16] 5% | [10]; at 1.2 µM 12% | [11]; at 1.2 µM 23% | [12]; at 1.2 µM 32% | [13]; [16] 45%
active: [1]; at 3.7 µM 80% | [1]; at 11.0 µM 99% | [1]; at 33.0 µM 99% | [1]; at 100.0 µM 99% | [2]; at 3.7 µM 78% | [2]; at 11.0 µM 99% | [2]; at 33.0 µM 100% | [2]; at 100.0 µM 100% | [3]; at 3.7 µM 95% | [3]; at 11.0 µM 99% | [3]; at 33.0 µM 100% | [3]; at 100.0 µM 100% | [4]; at 11.0 µM 99% | [4]; at 33.0 µM 99% | [4]; [17] 99% | [4]; at 50.0 µM 99.3% | [4]; at 100.0 µM 99% | [5]; at 3.7 µM 97% | [5]; at 11.0 µM 99% | [5]; at 33.0 µM 100% | [5]; [17] 100% | [5]; at 50.0 µM 99.5% | [5]; at 100.0 µM 100% | [6]; at 11.0 µM 99% | [6]; at 33.0 µM 100% | [6]; at 100.0 µM 98% | [7]; [17] 97% | [7]; at 50.0 µM 99.4% | [15]; at 3.7 µM 96% | [15]; at 11.0 µM 100% | [15]; at 33.0 µM 99% | [15]; at 100.0 µM 99% | [8]; [17] 98% | [8]; at 50.0 µM 98.7% | [9]; at 3.7 µM 90% | [9]; at 11.0 µM 99% | [9]; at 33.0 µM 99% | [9]; [17] 99% | [9]; at 50.0 µM 99.2% | [9]; at 100.0 µM 99% | [10]; at 3.7 µM 87% | [10]; at 11.0 µM 99% | [10]; at 33.0 µM 100% | [10]; at 100.0 µM 100% | [11]; at 3.7 µM 93% | [11]; at 11.0 µM 99% | [11]; at 33.0 µM 100% | [11]; at 100.0 µM 100% | [12]; at 3.7 µM 90% | [12]; at 11.0 µM 99% | [12]; at 33.0 µM 100% | [12]; at 100.0 µM 100% | [13]; [17] 99% | [13]; at 50.0 µM 99.4%
